High-throughput results deposited in PubChem BioAssay by National Center for Advancing Translational Sciences (NCATS).
MCF10A rerep = A quantitative high throughput screen for small molecules that induce DNA re-replication in MCF 10a normal breast cells; Potency, µM (top dose mostly 46.1 µM), inactives show at the top dose activity, positive = re-replication, most hits filed as activators; MCF 10A DNA re-replication, Hoechst nuclear intensity, 48 h; 350,000 compounds, 2.9% hits; note: % of control where 0% means no effect; nearly all actives have a fitted effect of over 50% in size
PTAP TSG101 blk = qHTS Assay for Iinhibitors of HIV-1 Budding by Blocking the Interaction of PTAP/TSG101; Tumor susceptibility gene 101 protein (Homo sapiens), Q99816; 340,000 tested, under 10 active; Fluorescence polarization, FITC-PTAP peptide / Tsg101 binding; Potency, µM (series often up to 115 µM), without a hit: at the top dose activity change, negative = inhibition, hits mostly inhibitors; active = well fitted inhibition curve with a large enough effect in the main read-out, with a control signal flat, not every such curve was filed as active; inconclusive = small, poorly fitted or top-dose-only effect, or effect the other way, or a change in a side signal; inactive = no such curve, though single readings can be large or run the other way; note: % of control where 0% means no effect
Target sequence (Q99816 whole entry, looked up): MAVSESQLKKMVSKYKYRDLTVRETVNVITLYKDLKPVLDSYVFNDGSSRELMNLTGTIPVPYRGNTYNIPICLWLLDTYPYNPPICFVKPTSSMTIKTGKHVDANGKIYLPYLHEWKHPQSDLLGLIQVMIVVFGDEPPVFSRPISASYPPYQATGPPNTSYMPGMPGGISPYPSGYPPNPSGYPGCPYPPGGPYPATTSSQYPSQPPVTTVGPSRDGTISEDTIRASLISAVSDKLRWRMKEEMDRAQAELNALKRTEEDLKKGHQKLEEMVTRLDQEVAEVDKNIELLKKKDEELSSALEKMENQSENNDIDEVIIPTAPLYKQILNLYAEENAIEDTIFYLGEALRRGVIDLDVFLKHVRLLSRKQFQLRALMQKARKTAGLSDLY
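Compounds were pin-transferred onto Tsg101 binding domain (10 uM final) in HEPES pH 7.5 buffer, then FITC-PTAP peptide was added at 50 nM final. After 20 min at RT, polarization reported peptide displacement across a qHTS concentration series.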
SW480 rereplic = A quantitative high throughput screen for small molecules that induce DNA re-replication in SW480 colon adenocarcinoma cells; SW480 DNA re-replication, Hoechst DNA content imaging, 48 h; Potency, µM (highest dose often 46.1 µM), for the others: at the highest dose re-replication activation, hits mostly activators; 340,000 compounds, 1.8% hits; note: % of control where 0% means no effect; nearly all actives have a fitted effect of over 55% in size
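Hoechst fluorescence of nuclei (405 nm excitation, 500-530 nm emission) measured by plate-scanning imager after 48 hr compound exposure at 37 C; re-replication scored as increased number of nuclei with elevated intensity.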
KB-V1 MDR tox = qHTS assay for MDR1-selective chemotherapeutics: Primary screen using the drug-selected MDR subline cells KB-V1; 400,000 compounds, 3.4% hits; Potency, µM (titrated, usually from 46.1 µM), most hits filed as cytotoxic; KB-V1 MDR cells viability, CellTiter-Glo, 72 h; note: % is set by controls: 0 for no effect and ±100 for the full control effect; nearly all actives have a fitted effect of over 60% in size
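Drug-selected KB-V1 cells, grown in DMEM lacking phenol red with 10% FBS, receive compound titrations; after three days at 37 degrees C, surviving cell ATP is quantified by CellTiter-Glo luminescence and responses normalized and curve-fitted.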
PINK1 modulator = A Quantitative High throughput Screen to Identify Chemical Modulators of PINK1 Expression. PINK1 immunofluorescence, high-content cytometry, 24 h. Potency, µM (highest dose often 76.6 µM), inactives show at the highest dose activation (PINK1 increase), actives largely listed as activators. 410,000 compounds, 0.2% hits. AID 624263, 2012; active = well fitted activation curve with a large enough effect; inconclusive = small, poorly fitted or top-dose-only effect; cell line not stated here; note: % of control where 0% means no effect; nearly all actives have a fitted effect of over 65% in size
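PINK1 protein, normally rapidly degraded, was detected by immunofluorescence after 24 hour compound treatment of a stable cell line. Titration data (5 concentrations) came from laser-scanning cytometry, with CCCP-treated wells as controls.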
KB-3-1 cytotox = qHTS assay for MDR1-selective chemotherapeutics: Primary screen using the parental adenocarcinoma cell KB-3-1 | Potency, µM (top dose mostly 46.1 µM), actives largely listed as cytotoxic | KB-3-1 viability, CellTiter-Glo ATP luminescence, 72 h | 400,000 compounds, 1.4% hits | AID 1347075, 2019; note: % is set by controls: 0 for no effect and ±100 for the full control effect; nearly all actives have a fitted effect of over 60% in size
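Parental KB-3-1 adenocarcinoma cells in phenol-red-free DMEM with 10% FBS were pin-treated with compounds at several concentrations, incubated 72 h at 37 °C, and viability read by CellTiter-Glo luminescence; concentration-effect curves were fitted after normalization.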
An asterisk follows results filed as active; i = inactive; ? = inconclusive; . = not tested or not shown. Rows were chosen to be rich in hits. Some 6.8% of all compounds tested hit in one or more screens of this group. Unless noted, calls come from the whole dose curve; as a rule, active = well fitted curve in the direction sought with a large enough effect; inconclusive = small, poorly fitted or top-dose-only effect, or another doubt; inactive = no such curve, though single readings can be large; an effect the other way counts as inactive or inconclusive. Potency is the fitted concentration of half-maximal effect.

SMILES | MCF10A rerep | PTAP TSG101 blk | SW480 rereplic | KB-V1 MDR tox | PINK1 modulator | KB-3-1 cytotox
O=C1CC(c2cccc(O)c2)c2cc3c(cc2N1)OCO3 (stereo not given) | . | . | . | i | 0% | i
COc1cc(NC(=O)c2sc3nc(C)nc(N4CCOCC4)c3c2C)cc(OC)c1OC | 2% | 1% | 11% | 23µM* | 5% | i
COCCCn1c(=O)/c(=C\c2ccccc2OC(C)C)s/c1=C(/C#N)C(=O)Nc1ccc(C(=O)O)cc1 | 26µM* | ? | ? | i | 0% | i
CC1CN(CC(=O)NCCC2COc3ccccc3O2)Cc2cc(Cl)ccc2O1 (stereo not given) | . | . | . | . | 0% | .
Cc1ccc(S(=O)(=O)N2CCC(c3nc(-c4cccs4)nc4ccccc34)CC2)cc1 | . | . | . | i | 0% | i
CC(C)[C@H](NC(=O)c1ccccc1)C(=O)OCC(=O)c1ccc(S(=O)(=O)N2CCCCC2)cc1 | 2% | -2% | -2% | 21µM* | -1% | i
CCCCCc1ccc(OCCOCCn2c[n+](C)c3ccccc32)c(CCCCC)c1 | ? | 0% | ? | i | -2% | 18µM*
COc1cc(C)c(Cl)cc1S(=O)(=O)n1cnc(C)c1 | -3% | -5% | -3% | i | . | i
COc1cc2c(cc1OC)C(COc1ccc3c(C)cc(=O)oc3c1)N(C(=O)c1ccc(C)cc1)CC2 (stereo not given) | . | . | . | i | 0% | i
Cc1ccc(S(=O)(=O)N2CCN(C(=O)c3c(C)nn(-c4ccccc4)c3Cl)CC2)cc1 | ? | -3% | ? | 10µM* | . | i
Cc1c(C(=O)Nc2ccc(S(=O)(=O)N(C)C3CCN(C)CC3)cc2)oc2ccccc12 | ? | -2% | ? | 21µM* | -3% | i
Cn1ncc(C(=O)N2CCN(c3ccc(F)cc3)CC2)c1C1CCN(C(=O)OC(C)(C)C)CC1 | . | . | . | i | 0% | i
Nc1c(C(=O)c2ccc(Br)cc2)oc2ccccc12 | ? | 1% | 17% | i | 0% | i
CCOc1ccc(CNC(=O)CCn2c(=O)c3cccn3c3ccc(F)cc32)cc1 | . | . | . | . | -1% | .
CC(=O)Nc1ccccc1OCCOc1ccc(Br)cc1 | 1% | 0% | ? | 18µM* | 2% | ?
N=c1c(S(=O)(=O)c2ccc(F)cc2)cc2c(=O)n3ccccc3nc2n1CC1CCCO1 (stereo not given) | 16µM* | 0% | 18µM* | i | 0% | i
Clc1ccc(Oc2ncnc3oc(-c4ccccc4)cc23)cc1 | 5.8µM* | 0% | 0% | i | 13% | i
Cc1ccc(-n2cc(-c3ccccc3)c3c(=O)[nH]cnc32)cc1 | 23µM* | -2% | -7% | i | 0% | i
CCCN(CCC)S(=O)(=O)c1ccc(C(=O)OCCN2C(=O)c3cccc4c(N5CCOCC5)ccc(c34)C2=O)cc1 | -14% | ? | -383% | 15µM* | 5% | i
S=C(Nc1ccc2nsnc2c1)NC1CCCCC1 | -37% | -4% | 6% | 16µM* | 8% | i
CCc1ccc(NS(=O)(=O)c2ccc3[nH]cc(C(=O)NCCCOC(C)C)c(=O)c3c2)cc1 | . | . | . | i | 4% | i
COc1ccccc1-c1cc(NCc2ccccc2)ncn1 | . | . | . | . | 0% | .
N#CC1C(=O)c2ccccc2C1c1ccccc1 (stereo not given) | 15µM* | -1% | 18µM* | i | -2% | i
